Here are results for 14 compounds from PubChem BioAssay (NCATS).

Assay [1] is described as follows: qHTS profiling of the MIPE4 collection as inhibitors of Plasmodium falciparum (3D7) proliferation (AID 743344).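 Note: scaled between DMSO vehicle wells and 0.29 µM artemisinin as full inhibition.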 The following applies: P. falciparum 3D7 in erythrocytes, SYBR Green DNA fluorescence, 72 h; at 28.5 µM unless noted. The gist of the method: (§1)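 Parasite DNA was quantified by SYBR Green I fluorescence (ex 485, em 535 nm) after overnight lysis in saponin/Triton buffer at room temperature. Cultures at 0.3% parasitemia and 2.5% hematocrit were first exposed to compound for 72 h at 37 C; signals were normalised to artemisinin (0.29 uM) and vehicle wells.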
Background: Quantitative high-throughput screening tests each substance at several concentrations.

The nature of assay [2]: qHTS profiling of the MIPE4 collection as inhibitors of Plasmodium falciparum (DD2) proliferation (AID 743345). The following applies: P. falciparum Dd2 in erythrocytes, SYBR Green DNA, 72 h; at 28.5 µM unless noted. The method, boiled down: as §1
The nature of assay [3]: qHTS profiling of the MIPE4 collection as inhibitors of Plasmodium falciparum (DD2) proliferation (Rep 2) (AID 743346). The following applies: P. falciparum Dd2 in erythrocytes, SYBR Green DNA, 72 h; at 28.5 µM unless noted. The gist of the method: as §1
Assay [4] can be described thus: qHTS profiling of the MIPE4 collection as inhibitors of Plasmodium falciparum (HB3) proliferation (AID 743347).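 Note: plate controls were DMSO vehicle wells for no effect and artemisinin wells for full effect.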 The following applies: P. falciparum HB3 in erythrocytes, SYBR Green DNA, 72 h; at 28.5 µM unless noted. The gist of the method: as §1

Structures are written as SMILES.

Turning to `COc1ccc(Nc2nccc(NCCO)n2)cc1`, the parasite growth, % of DMSO control in assay [1] is 67.2%. Besides, the parasite growth remaining, % of DMSO control (lower = more inhibition) in assay [2] is 94.8%. Also, the parasite growth, % of control (lower = inhibition) in assay [3] amounted to 83.3%. Moreover, in assay [4], the growth, % of control stood at 87.1%.

In assay [1], `COc1cc2ncnc(Nc3cccc(Br)c3)c2cc1OC` showed a parasite growth, % of DMSO control of 8.2%. The parasite growth remaining, % of DMSO control (lower = more inhibition) in assay [2] was 37.1%. In assay [3], the parasite growth, % of control (lower = inhibition) came to 48.9%. In assay [4], this compound returned a growth, % of control of 8.18%.

With `C[C@H](CCC(=O)O)[C@H]1CCC2C3C[C@H](O)[C@@H]4C[C@H](O)CC[C@]4(C)C3CC[C@@]21C` (stereo partly specified), the parasite growth, % of DMSO control in assay [1] was found to be 79.8%. In addition, in assay [2], the parasite growth remaining, % of DMSO control (lower = more inhibition) is 102%. For the same compound, the parasite growth, % of control (lower = inhibition) in assay [3] amounted to 88.7%. Moreover, the growth, % of control in assay [4] was 103%.

In turn, `CO[C@@H]1[C@@H](O)[C@H](O)[C@@H](n2c3c(Cl)cccc3c3c4c(c5c6cccc(Cl)c6[nH]c5c32)C(=O)NC4=O)O[C@@H]1CO` yielded a parasite growth, % of DMSO control in assay [1] of 7.5%. Also, the parasite growth remaining, % of DMSO control (lower = more inhibition) in assay [2] amounted to 7.89%. In assay [3], the parasite growth, % of control (lower = inhibition) worked out at 8.26%. In addition, in assay [4], the growth, % of control worked out at 8.64%.

The compound `C[C@@H]1[C@H](C)CC[C@]2(C(=O)O)CC[C@]3(C)C(=CC[C@@H]4[C@@]5(C)C[C@@H](O)[C@H](O)[C@@](C)(CO)[C@H]5CC[C@]43C)[C@@H]12` yielded a parasite growth, % of DMSO control in assay [1] of 68.7%. For the same compound, the parasite growth remaining, % of DMSO control (lower = more inhibition) in assay [2] stood at 90.5%. For the same compound, in assay [3], the parasite growth, % of control (lower = inhibition) was determined as 52.5%. For the same compound, the growth, % of control in assay [4] turned out to be 43.6%.

The compound `CC(C=CC=C(C)C=CC1=C(C)CCCC1(C)C)=CC=CC=C(C)C=CC=C(C)C=CC1=C(C)CCCC1(C)C` had a parasite growth, % of DMSO control in assay [1] of 11.9%. The parasite growth remaining, % of DMSO control (lower = more inhibition) in assay [2] was found to be 92.7%. In assay [3], this compound returned a parasite growth, % of control (lower = inhibition) of 28.1%. In addition, in assay [4], the growth, % of control was determined as 7.95%.

Turning to `COc1ccnc2[nH]cc(C(=O)C(=O)N3CCN(C(=O)c4ccccc4)C[C@@H]3C)c12`, in assay [1], the parasite growth, % of DMSO control turned out to be 81%. Also, the parasite growth remaining, % of DMSO control (lower = more inhibition) in assay [2] turned out to be 98%. Besides, the parasite growth, % of control (lower = inhibition) in assay [3] was 86.4%. Also, in assay [4], the growth, % of control was 99.1%.

In assay [1], `COc1cc(C[C@@H](CO)[C@H](CO)Cc2ccc(O)c(OC)c2)ccc1O` returned a parasite growth, % of DMSO control of 90.4%. Further, the parasite growth remaining, % of DMSO control (lower = more inhibition) in assay [2] was 100%. This compound also showed a parasite growth, % of control (lower = inhibition) in assay [3] of 80.4%. This compound registered a growth, % of control in assay [4] of 96.5%.

As to `COc1ccc(C[C@@H](C)[C@@H](C)Cc2ccc(OC)c(OC)c2)cc1OC`, the parasite growth, % of DMSO control in assay [1] is 62.3%. Further, the parasite growth remaining, % of DMSO control (lower = more inhibition) in assay [2] turned out to be 87.5%. The compound further displayed a parasite growth, % of control (lower = inhibition) in assay [3] of 60.3%. This compound displayed a growth, % of control in assay [4] of 30.9%.

Regarding `C=CCNC1=C2C[C@@H](C)C[C@H](OC)[C@@H](O)[C@@H](C)C=C(C)[C@H](OC(N)=O)[C@@H](OC)C=CC=C(C)C(=O)NC(=CC1=O)C2=O`, the parasite growth, % of DMSO control in assay [1] was 5.05%. Also, the parasite growth remaining, % of DMSO control (lower = more inhibition) in assay [2] turned out to be 7.22%. Also, the parasite growth, % of control (lower = inhibition) in assay [3] amounted to 9.89%. The same compound had a growth, % of control in assay [4] of 4.67%.

As to `c1cc(CN2CCCNCCNCCCNCC2)ccc1CN1CCCNCCNCCCNCC1`, the parasite growth, % of DMSO control in assay [1] amounted to 91.4%. In addition, in assay [2], the parasite growth remaining, % of DMSO control (lower = more inhibition) was 96.2%. Further, the parasite growth, % of control (lower = inhibition) in assay [3] was 74%. In assay [4], the growth, % of control was 88.5%.

The compound `Cc1cnc(NC(=O)Nc2cc(Br)c(C)cc2OC[C@@H]2CNCCO2)cn1` registered a parasite growth, % of DMSO control in assay [1] of 5.93%. Further, the parasite growth remaining, % of DMSO control (lower = more inhibition) in assay [2] worked out at 7.73%. For the same compound, the parasite growth, % of control (lower = inhibition) in assay [3] was 8.58%. Also, the growth, % of control in assay [4] came out at 2.97%.

In turn, `O=C(NC1CC1)c1cccc(-c2ccc3c(NC(=O)C4CC4)n[nH]c3c2)c1` gave a parasite growth, % of DMSO control in assay [1] of 35.1%. Also, the parasite growth remaining, % of DMSO control (lower = more inhibition) in assay [2] stood at 96.7%. The compound further returned a parasite growth, % of control (lower = inhibition) in assay [3] of 59.5%. The compound also came in with a growth, % of control in assay [4] of 63.3%.

In assay [1], `COc1cc(O)c2c(c1)C1OC1C[C@H](O)[C@H](O)C(=O)C=CC[C@H](C)OC2=O` (stereo partly specified) gave a parasite growth, % of DMSO control of 5.71%. Moreover, the parasite growth remaining, % of DMSO control (lower = more inhibition) in assay [2] stood at 10.6%. Besides, the parasite growth, % of control (lower = inhibition) in assay [3] amounted to 6.84%. Further, the growth, % of control in assay [4] turned out to be 2.42%.
